Assay outcomes: PubChem BioAssay, National Center for Advancing Translational Sciences (NCATS)
SARS PLP yeast – blocks SARS-CoV papain-like protease in a yeast assay | Potency, µM (top dose mostly 32.9 µM), most hits filed as activators | S. cerevisiae expressing SARS-CoV PLpro, growth rescue | 0.19% of 330,000 active; calls by dose curve; also: nearly all actives have a fitted effect of over 55% in size
Shiga inhibitor – blocks Shiga toxin action in Vero cells; Vero cells, Shiga toxin protein synthesis inhibition reporter; inhibition, % at 38.7 µM; 9.2% of 290,000 active; in the data active = inhibition mostly above about 28%, no sharp cut-off; inactive = mostly below about 43%
Pf growth 48h – inhibits P. falciparum growth in the first generation, 48 h; P. falciparum luciferase growth in erythrocytes, 48 h; Potency, µM (titrated, usually from 28.7 µM), usual class: inhibitors; 5.9% of 310,000 active; AID 504832
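Erythrocytes infected with P. falciparum carrying an integrated firefly luciferase reporter (2% hematocrit, 0.1% parasitemia final) were exposed to compounds in RPMI 1640 with 0.5% Albumax at 37 C, 5% CO2. Growth inhibition was scored as reduced luminescence.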
Pf growth 96h – P. falciparum growth inhibition at 96 hours | 6.9% of 320,000 active | AID 504834 | Potency, µM (series often up to 28.7 µM), usual class: inhibitors | P. falciparum luciferase reporter growth, 96 h
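Plates of compound plus infected erythrocytes (2% hematocrit, 0.05% parasitemia final) incubate 96 hours, 37 C, 5% CO2. Detection reagent added; reduced luminescence from the parasites' luciferase reporter flags inhibition.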
Cycloheximide cs – affects cycloheximide protein synthesis inhibition readout, counter-screen; cell reporter, cycloheximide protein synthesis inhibition counterscreen; max response, %; 12% of 300,000 active; AID 2314; in the data active = max response mostly above about 13%, no sharp cut-off; inactive = mostly below about 14%; also: read at 38.3 µM for the half of the compounds with a filed dose
NS1 function inh – influenza NS1 inhibition; Potency, µM (doses to about 46.1 µM); 0.4% of 270,000 active; AID 2326; calls by dose curve; also: actives are rising curves; nearly all actives have a fitted effect of over 50% in size
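Compounds were scored for reversing the slow growth caused by influenza A NS1 in S. cerevisiae, measured by optical density at 600 nm. Assay medium contained 2% galactose at pH 6.0; NS1-free yeast of the same strain were the positive control.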
A number is an active result; – = inactive; ? = inconclusive; · = no result shown; [ ] = remark or other dose. The list is not random: actives were taken first. Their share in the collection is about 21%. Unless noted, calls follow the shape of the dose curve; as a rule, active = well fitted inhibition curve with a large enough effect; inconclusive = small, poorly fitted or top-dose-only effect, or another doubt; inactive = no such curve, though single readings can be large or run the other way.

SMILES | SARS PLP yeast | Shiga inhibitor | Pf growth 48h | Pf growth 96h | Cycloheximide cs | NS1 function inh
COc1cccc(-c2noc(C3CCCN(C(=O)c4cccc(F)c4)C3)n2)c1 (stereo not given) | – | 45.4 | ? | ? | 34.7 | –
CN(C)C=Nc1ccc2nn(-c3ccccc3)nc2c1 | ? | 92.7 | – | – | 43.4 | –
OCCN1CCN(CC(O)COc2ccc(Cl)cc2)CC1 (stereo not given) | – | – | – | – | – | –
CC(=O)Nc1ccc(-c2cc(NC(C)=O)n(-c3ccccc3)n2)cc1 | – | – | – | – | – | –
CC(=O)COc1ccc(-c2csnn2)cc1 | – | 42.5 | – | – | – | –
CCN(C(=O)c1cc2c(=O)[nH]c3ccc(C)cc3c2s1)c1ccc(OC)cc1 | – | – | ? | 5.2µM | – | –
Fc1ccc(CNC(=S)NC2CCCCCC2)cc1 | – | – | ? | – | – | –
CC(C)(Oc1ccc(Cl)cc1)C(=O)N(Cc1ccccc1)c1ccccn1 | – | – | ? | 1.9µM | – | –
Fc1ccccc1OCCCCCCN1CCCC1 | – | – | – | – | 16.5 | –
CC(=O)Nc1ccc(NC(=O)C(C)OC(=O)CCC2CCCC2)cc1 (stereo not given) | – | · | – | – | · | ·
COc1ccc(C2=NS(=O)(=O)N(C)C(C(=O)NCc3cccs3)=C2)cc1OC | – | – | ? | – | – | –
CCOC(=O)c1ccc(NC(=O)CN(c2ccc(C)cc2)S(=O)(=O)c2c(C)n[nH]c2C)cc1 | – | – | 13.1µM | – | – | –
Oc1ccc(-c2nccc(-c3ccc(Br)cc3)n2)cc1 | – | 40 | – | – | 17 | –
Cc1ccc2nc(NC(=O)c3ccc(N4C(=O)CCC4=O)cc3)sc2c1 | – | 51 | – | ? | 31 | ·
O=C(NNC(=S)Nc1ccc(Cl)cc1)c1ccccc1 | – | 57 | – | – | 27 | –
COc1cc(C(=O)N(Cc2cc3cc(C)ccc3[nH]c2=O)CC2CCCO2)cc(OC)c1OC (stereo not given) | – | – | – | – | – | –
Nc1ccc(Oc2cc(N)cc(Oc3ccccc3)c2)cc1 | – | 67.7 | – | ? | 43.6 | –
COc1cccc(NC(=O)c2cnc(SC)nc2C)c1 | – | – | – | – | – | –
Cc1ccc(-c2cc(C(=O)N/N=C/c3c[nH]c4ccccc34)n[nH]2)o1 | – | – | – | – | 17 | –
O=C(Nc1ccc(CN2CCCCC2)cc1)c1cc(Br)ccc1Cl | – | – | 12µM | ? | – | –
CCCN(C(=O)c1ccc([N+](=O)[O-])c(C)c1)c1c(N)n(Cc2ccccc2)c(=O)[nH]c1=O | – | · | – | – | · | ·
COc1ccc(OCC(O)CN2CCCCC2)cc1 (stereo not given) | – | – | · | – | – | –
CCOC(=O)c1cnc(-c2ccccc2)nc1N1CCOCC1 | – | – | ? | – | – | ·
CC1CC(=O)Nc2ccccc2N1S(=O)(=O)c1ccc(F)cc1F (stereo not given) | – | – | 2.33µM | ? | – | –
CCOc1ccc(C(C(=O)NC2CCCC2)N(Cc2ccccc2)C(=O)c2nsc(Cl)c2Cl)cc1 (stereo not given) | ? | – | 13µM | ? | 15 | –
SMILES | SARS PLP yeast | Shiga inhibitor | Pf growth 48h | Pf growth 96h | Cycloheximide cs | NS1 function inh
CN(CC(O)Cn1cnc2c1c(=O)n(C)c(=O)n2C)c1ccccc1 (stereo not given) | – | – | – | – | – | –
COc1ccc(NC(=S)N2CCC(c3ccccc3)C2)cc1 (stereo not given) | – | 83.7 | –[0.00184 µM] | – | 40.0 | –
CCOC(=O)CNC(=O)C(CO)NC(=O)OCc1ccccc1 (stereo not given) | – | – | – | ? | 25.7 | –
COc1ccc(C(NC(=O)/C=C/c2ccco2)c2ccc(OC)c(OC)c2)cc1 (stereo not given) | – | 85 | – | ? | 42 | ?
COc1ccc(NC(=O)C(NC(=O)c2ccc(=O)[nH]c2)c2ccccc2)cc1 (stereo not given) | – | – | – | ? | – | –
Cc1ccc(NC2CCCN(C(=O)CCc3scnc3C)C2)cc1C (stereo not given) | – | – | – | – | – | –
Cc1ccn(CC(=O)N2CCCC(N3CCN(Cc4ccc5c(c4)OCO5)CC3)C2)n1 (stereo not given) | – | – | – | ? | – | –
Cc1cc2c(s1)CCCCC(=O)N2 | – | – | – | – | – | –
O=C(N/N=C/c1ccncc1)c1ccc2c(c1)OCO2 | – | 75.5 | – | ? | 23.9 | ·
CCOC(=O)c1sc(N2N=C(C)C(N=Nc3cccc(C)c3)C2=O)nc1C (stereo not given) | – | – | ? | – | – | –
CC(C)(C)c1cc(N2CCOCC2)n2ncc(-c3ccc(Cl)cc3)c2n1 | – | – | ? | ? | 30.6 | –
